# In all, about 68,000 compounds went through this assay and about 2,700 (4%) showed an effect of 50% or more. The full list was thinned out, with strong results kept by preference.
# Test system: Plasmodium berghei
# Test: Screen against P. berghei liver stage (PbLuc), transformed with Luciferase, at 2uM
# Format: functional, HepG2
# Settings: tested at 2 uM
row,SMILES,INHIBITION [%]
1,COC(C)(C)CNC(=O)N1CCCC1c1c(C)n[nH]c1C (configuration not stated),22.83
2,O=C(c1c[nH]c(=O)[nH]1)N1CCc2ccccc21,-63.68
3,CC(C(=O)NCc1ccnc(N2CCCC2)c1)n1cccn1 (configuration not stated),17.12
4,Cn1nc(C(=O)N2CCOCC2)cc1C(=O)Nc1ncc(Cl)cc1Cl,-47.52
5,CC(=O)N1CCN(C(=O)Cc2cnc(-c3c(Cl)cccc3Cl)s2)CC1,25.61
6,Cn1nc(C2CCN(C(=O)c3cnccn3)C2)cc1CCO (configuration not stated),-18.15
7,O=C(CCC(=O)N1CCC(c2noc3cc(F)ccc23)CC1)NC1CC1,11.87
8,Cc1ccc(C(=O)NCCN2CCOCC2)cc1N(C)S(C)(=O)=O,70.2
9,CC(C)NC(=O)c1nc(Cn2c(C(F)(F)F)nc3ccccc32)no1,37.53
10,O=C(c1cccnc1)N1CCC2(CCN(C(=O)c3ccco3)CC2)C1,14.52
11,CCCS(=O)(=O)N1CCN(c2ccnc(N3CCCCC3)n2)CC1,5.38
12,CCc1nc(CNCC2(C(N)=O)CCOCC2)cs1,33.9
13,CCC(CNS(C)(=O)=O)Oc1ccccc1F (configuration not stated),14.69
14,CC(C)c1n[nH]c(C2CN(CCCS(C)(=O)=O)CCO2)n1 (configuration not stated),69.11
15,CC(C(=O)NCc1ccc(N2CCN(C)CC2)nc1)n1cccn1 (configuration not stated),23.16
16,COc1ccc(OC2CCN(C(=O)CCc3n[nH]c(N)n3)CC2)cc1,-88.55
17,CS(=O)(=O)N1CC(c2ncn3ccccc23)C1,51.36
18,Cc1ccc(C)c(OCC(=O)NC2CCN(c3ccccn3)CC2)c1,63.89
19,Cn1ccnc1-c1cnn(CC(=O)Nc2ccnn2C)c1,35.13
20,CC(NCc1cccnc1)c1cc2c(cc1Br)OCCO2 (configuration not stated),52.83
21,COCc1cnc2n1CCN(C(=O)C1=CCCC1)C2C (configuration not stated),53.46
22,Cc1nc(C(C)Nc2nc3c(s2)c(C)nn3C)n[nH]1 (configuration not stated),5.48
23,OCC1(O)CCN(c2ncccc2C(F)(F)F)CC1,65.3
24,CCc1ccc(C(=O)N2CCN(CCO)CC2)o1,31.7
25,Cc1c(C(=O)N(C)C)cccc1N(C)S(C)(=O)=O,-0.02
26,Cn1ccnc1CN1CCN(c2ccc(C#N)cc2F)CC1,-5.15

row,SMILES,INHIBITION [%]
1,COCCSCC(=O)NCc1ccc(N(C)C)nc1,1.8
2,COc1ccc(C(=O)N2CC(c3ccncc3)C2)c(OC)c1OC,45.56
3,CCC(CN1CCOCC1)n1cncc1-c1ccc2c(c1)CCN2CC (configuration not stated),8.33
4,CC(C)NC(=O)N1CCCC(c2nnc(CN3CCOCC3)n2C)C1 (configuration not stated),10.02
5,CN(CCc1ccccc1)Cc1cc(C(=O)N2CCCC2(C)C)no1,61.89
6,NC(=O)C1(CNCc2csc(-c3cccs3)n2)CCOCC1,36.28
7,O[C@@H]1CC(CNCC2CC2)(COc2cccnc2)C[C@@H]1O (some centres not stated),39.62
8,c1ccc(CN2CCC(Cc3noc(C4CC4)n3)CC2)cc1,17.33
9,CN(C)C1CC2(CCN(C(=O)c3csnn3)CC2)c2ccccc21 (configuration not stated),24.51
10,Cc1noc(CC2CCN(C(=O)C(c3ccccc3C)N(C)C)CC2)n1 (configuration not stated),37
11,COc1ccc2nnc(CCC(=O)Nc3nc4c(s3)CCCC4)n2n1,21.57
12,O=C(CCCc1ncc(-c2ccccc2)o1)N1CCN(CCO)CC1,56.67
13,O=C(c1ccc[nH]1)N1CCN(C(c2ccccc2)C(F)(F)F)CC1 (configuration not stated),11.88
14,O=C(c1ccc2nncn2c1)N1CCCCC1Cn1cccn1 (configuration not stated),39.47
15,CC1CN(CC(=O)NCc2ccc(F)cc2)CCN1c1nccs1 (configuration not stated),-4.29
16,Cc1ccc(CN(C(=O)NC2CCS(=O)(=O)C2)C2CC2)o1 (configuration not stated),1.88
17,CC(C)c1cncnc1N1CC[C@H](N2CCOCC2)[C@H](CCCO)C1,68.36
18,Cc1nccc(C2CN(C(=O)c3cncnc3)C2)n1,38.22
19,COCCSCC(=O)NCc1ccc(N(C)C)cc1,47.04
20,Cc1ccc(NC(=O)C2CSCN2C(=O)c2cc[nH]n2)c(C)c1 (configuration not stated),-16.12
21,CS(=O)(=O)N1CCOCC2(CCN(Cc3ccc[nH]3)CC2)C1,-14.21
22,CN(C)Cc1ccc(C2CCCCN2C(=O)c2cccnn2)cc1 (configuration not stated),-9.15
23,COCc1cnc2n1CCN(C(=O)c1cnc3ccccc3c1)C2C (configuration not stated),-17.69
24,CS(=O)(=O)NC1CCCN(Cc2ccc(OCc3ccccn3)cc2)C1 (configuration not stated),10.63
25,Cc1ccc(NC(=O)CS(=O)(=O)NC2CCC(C)CC2)nc1 (configuration not stated),59.03
26,Cc1ccc(CN2CCN(C(=O)c3ccc(Br)o3)CC2)cc1,45.77
